Data from the supplement of paper PMC8728848.
Only a selection was taken, and the strongest signals are over-represented in it overall.

Columns and labels:
Test in all cases: glycan array binding signal (z-score within array); higher = stronger binding
Settings in all cases: glycan notation: IUPAC condensed, linker removed
[1] = molecular target: Fuc(a1-2)Gal(b1-3)GlcNAc(b1-2)Man(a1-3)[Fuc(a1-2)Gal(b1-3)GlcNAc(b1-2)Man(a1-6)]Man(b1-4)GlcNAc(b1-4)GlcNAc
Procedure, shortened: (§1)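 Glycan array binding is given as a within-array Z-score, which can be read as non-binding when negative. The arrays, 3228 of them, came from the Consortium for Functional Glycomics database and were retained only where the protein sequence was available. Z-scores were averaged across arrays of the same protein sequence at different concentrations or buffers and across linkers.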

[2] = molecular target: Fuc(a1-2)Gal(b1-3)GlcNAc(b1-3)GalNAc
Procedure, shortened: as §1

[3] = molecular target: Fuc(a1-2)Gal(b1-3)[Fuc(a1-4)]GlcNAc
Procedure, shortened: as §1

[4] = molecular target: Fuc(a1-2)Gal(b1-3)[Fuc(a1-4)]GlcNAc(b1-3)[Gal(b1-4)GlcNAc(b1-6)]Gal(b1-4)Glc
Procedure, shortened: as §1

[5] = molecular target: Fuc(a1-2)Gal(b1-4)GlcNAc(b1-2)[Fuc(a1-2)Gal(b1-4)GlcNAc(b1-4)]Man(a1-3)[Fuc(a1-2)Gal(b1-4)GlcNAc(b1-2)Man(a1-6)]Man(b1-4)GlcNAc(b1-4)GlcNAc
Procedure, shortened: as §1

[6] = molecular target: Fuc(a1-2)Gal(b1-4)GlcNAc(b1-3)Gal(b1-4)GlcNAc
Procedure, shortened: as §1

[7] = molecular target: Fuc(a1-2)Gal6S(b1-4)Glc6S
Procedure, shortened: as §1

[8] = molecular target: Fuc(a1-2)[Gal(a1-3)]Gal(b1-3)GlcNAc
Procedure, shortened: as §1

[9] = molecular target: Fuc(a1-2)[Gal(a1-3)]Gal(b1-4)GlcNAc
Procedure, shortened: as §1

[10] = molecular target: Fuc(a1-2)[Gal(a1-3)]Gal(b1-4)GlcNAc(b1-2)Man(a1-3)[Fuc(a1-2)[Gal(a1-3)]Gal(b1-4)GlcNAc(b1-2)Man(a1-6)]Man(b1-4)GlcNAc(b1-4)GlcNAc
Procedure, shortened: as §1

[11] = molecular target: Fuc(a1-2)[GalNAc(a1-4)]Gal(b1-4)GlcNAc
Procedure, shortened: as §1

[12] = molecular target: Fuc(a1-3)[Gal(b1-4)]GlcNAc(b1-2)Man(a1-3)[Fuc(a1-3)[Gal(b1-4)]GlcNAc(b1-2)Man(a1-6)]Man(b1-4)GlcNAc(b1-4)[Fuc(a1-6)]GlcNAc
Procedure, shortened: as §1

[13] = molecular target: Fuc(a1-3)[Gal3S(b1-4)]GlcNAc6S
Procedure, shortened: as §1

[14] = molecular target: Gal(a1-3)[Gal(a1-4)]Gal(b1-4)GlcNAc
Procedure, shortened: as §1

[15] = molecular target: Gal(a1-4)Gal(b1-3)GlcNAc(b1-2)Man(a1-3)[Gal(a1-4)Gal(b1-3)GlcNAc(b1-2)Man(a1-6)]Man(b1-4)GlcNAc(b1-4)GlcNAc
Procedure, shortened: as §1

[16] = molecular target: Gal(b1-3)GlcNAc(b1-2)Man(a1-3)[GlcNAc(b1-4)][Gal(b1-3)GlcNAc(b1-2)Man(a1-6)]Man(b1-4)GlcNAc(b1-4)GlcNAc
Procedure, shortened: as §1

[17] = molecular target: Gal(b1-4)GalNAc(b1-3)[Fuc(a1-2)]Gal(b1-4)GlcNAc
Procedure, shortened: as §1

[18] = molecular target: Gal(b1-4)GlcNAc(a1-6)Gal(b1-4)GlcNAc
Procedure, shortened: as §1

[19] = molecular target: Gal(b1-4)GlcNAc(b1-2)Man(a1-3)Man(b1-4)GlcNAc(b1-4)GlcNAc
Procedure, shortened: as §1

[20] = molecular target: Gal(b1-4)GlcNAc(b1-2)Man(a1-3)[Gal(b1-4)GlcNAc(b1-2)Man(a1-6)][GlcNAc(b1-4)]Man(b1-4)GlcNAc(b1-4)[Fuc(a1-6)]GlcNAc
Procedure, shortened: as §1

[21] = molecular target: Gal(b1-4)GlcNAc(b1-2)[Gal(b1-4)GlcNAc(b1-6)]Man(a1-6)[GlcNAc(b1-4)][Gal(b1-4)GlcNAc(b1-2)Man(a1-3)]Man(b1-4)GlcNAc(b1-4)GlcNAc
Procedure, shortened: as §1

[22] = molecular target: Gal(b1-4)GlcNAc(b1-2)[Gal(b1-4)GlcNAc(b1-6)]Man(a1-6)[GlcNAc(b1-4)][Gal(b1-4)GlcNAc(b1-2)[Gal(b1-4)GlcNAc(b1-4)]Man(a1-3)]Man(b1-4)GlcNAc(b1-4)[Fuc(a1-6)]GlcNAc
Procedure, shortened: as §1

[23] = molecular target: Gal(b1-4)GlcNAc(b1-3)Gal(b1-3)GalNAc
Procedure, shortened: as §1

[24] = molecular target: Gal(b1-4)GlcNAc(b1-3)Gal(b1-4)GlcNAc(b1-3)Gal(b1-4)GlcNAc
Procedure, shortened: as §1

[25] = molecular target: Gal(b1-4)GlcNAc(b1-3)Gal(b1-4)GlcNAc(b1-3)Gal(b1-4)GlcNAc(b1-2)Man(a1-3)[Gal(b1-4)GlcNAc(b1-3)Gal(b1-4)GlcNAc(b1-3)Gal(b1-4)GlcNAc(b1-2)Man(a1-6)]Man(b1-4)GlcNAc(b1-4)GlcNAc
Procedure, shortened: as §1

[26] = molecular target: Gal(b1-4)GlcNAc(b1-3)Gal(b1-4)GlcNAc(b1-3)Gal(b1-4)GlcNAc(b1-3)Gal(b1-4)GlcNAc(b1-2)Man(a1-3)[Gal(b1-4)GlcNAc(b1-3)Gal(b1-4)GlcNAc(b1-3)Gal(b1-4)GlcNAc(b1-3)Gal(b1-4)GlcNAc(b1-2)Man(a1-6)]Man(b1-4)GlcNAc(b1-4)[Fuc(a1-6)]GlcNAc
Procedure, shortened: as §1

[27] = molecular target: Gal(b1-4)GlcNAc(b1-3)Gal(b1-4)[Fuc(a1-3)]GlcNAc(b1-3)Gal(b1-4)[Fuc(a1-3)]GlcNAc
Procedure, shortened: as §1

B1: PX9961M-bvu-482-23-482 (Bacteroides vulgatus) (protein)
chain: WLDLAPSTQVDTETSINVLSDIEFTLNGIYSTMQSSDAYSGRLVYYGDVTGDDMQAVSSTKRTGNYYRFNFTKDNGPSSHWSYLYSIIQNCNLILMNVDKLSIDEDETEYKNDLKGQALAIRGMALFDLTRIFGYPYLKDNGASLGVPIVKELSTIDSKPARNTVAECYTEIISDLKNSTELLSGDFNKGKVNRWAAMTLLSRVYLYKGEYNEALTMAENAIKGAEKEGYALWTNEEYPTAWGNDASASNPGEILFEIVNLTTDSPGKESMGYLNSYNGYDDMCITCSFYQLLKKDPKDVRLKILSFDKKYYAYVNKYQPQQGENITDANIPLIRLSEAYLNAAEAAVQTGDNAKAVKYLNSIVQRANPENSVEGKTLTLENVLDERRKELVAEGHRMYDVIRNGMTVKRIDVKDSDINKTKHNTAYMEYDWNFHKILLPIPKKEMDANPNMKQNPGYVD
[1]
  glycan array binding signal (z-score): 0.321
[2]
  glycan array binding signal (z-score): -1.09
[3]
  glycan array binding signal (z-score): -0.893
[4]
  glycan array binding signal (z-score): 0.057
[5]
  glycan array binding signal (z-score): 1.74
[6]
  glycan array binding signal (z-score): -1.33
[7]
  glycan array binding signal (z-score): 0.138
[8]
  glycan array binding signal (z-score): -0.45
[9]
  glycan array binding signal (z-score): -0.597
[10]
  glycan array binding signal (z-score): 1.68
[11]
  glycan array binding signal (z-score): -0.779
[12]
  glycan array binding signal (z-score): 1.97
[13]
  glycan array binding signal (z-score): -0.788
[14]
  glycan array binding signal (z-score): 4.04
[15]
  glycan array binding signal (z-score): 1.92
[16]
  glycan array binding signal (z-score): -0.064
[17]
  glycan array binding signal (z-score): -0.62
[18]
  glycan array binding signal (z-score): 1.66
[19]
  glycan array binding signal (z-score): 0.327
[20]
  glycan array binding signal (z-score): 0.416
[21]
  glycan array binding signal (z-score): -0.402
[22]
  glycan array binding signal (z-score): -0.596
[23]
  glycan array binding signal (z-score): -1.18
[24]
  glycan array binding signal (z-score): -0.219
[25]
  glycan array binding signal (z-score): 1.88
[26]
  glycan array binding signal (z-score): 0.966
[27]
  glycan array binding signal (z-score): -0.719
